{
  "source": "paper PMC7819943",
  "about": "“Rice protein-binding microarrays: a tool to detect cis-acting elements near promoter regions in rice”",
  "note": "Whole data set: some 35,000 sequences, median “fluorescence intensity (a.u.)” near 10,000, cut for the highest 2% near 52,000. The entries come from a sample that favours the highest values as a whole.",
  "data": [
    {"target": "T1, OsWOX13 (Oryza sativa, UniProt Q5QMM3 1-267)", "T1 sequence": "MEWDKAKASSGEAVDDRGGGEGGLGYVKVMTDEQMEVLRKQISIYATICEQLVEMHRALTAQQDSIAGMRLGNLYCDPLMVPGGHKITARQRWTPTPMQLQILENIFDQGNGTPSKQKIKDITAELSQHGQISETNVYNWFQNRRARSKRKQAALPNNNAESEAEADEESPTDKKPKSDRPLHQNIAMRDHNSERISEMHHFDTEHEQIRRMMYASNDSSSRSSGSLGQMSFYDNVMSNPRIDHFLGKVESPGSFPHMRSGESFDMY", "test": "protein-binding microarray (RPBM); PBS, 2% BSA, 51.3 ng/ul salmon testes DNA, 50 uM zinc acetate, 200 nM TF, 25 C, 1 h; high values mean tight binding", "settings": "protein: recombinant; tags: N-terminal polyhistidine and DsRed monomer fusion (pET32a); label: CyDye5-dUTP incorporated in the synthesized complementary strand; 3' TTTTT single-stranded linker to array surface; dsDNA, one strand shown", "how_it_was_run": "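Transcription factors were each fused at the N-terminus to a polyhistidine tag plus DsRed and expressed in E. coli BL21-CodonPlus before Ni–NTA purification. Binding to a double-stranded custom Agilent array was carried out with 200 nM protein at 25 °C for 1 h in PBS, 2% BSA, salmon testes DNA and 50 µM zinc acetate. The binding signal is per-feature fluorescence intensity, in arbitrary units, on an Axon 4000B scanner.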", "values": [
      {"sequence": "CTAATTAGGTCCAGGACATTAAATGGGTTGATTACGTCACCGGAGTCACCTAGTGCAG", "binding signal": "8450 fluorescence intensity (a.u.)"},
      {"sequence": "GTTTAATTAAAATCCACCAACAATGACAATTTAATAGGTGCGGAGTCACCTAGTGCAG", "binding signal": "32300 fluorescence intensity (a.u.)"},
      {"sequence": "TTGATTGAAATTGGAGATGATGTGACTGAAAAGTTGTGTGCGGAGTCACCTAGTGCAG", "binding signal": "41800 fluorescence intensity (a.u.)"},
      {"sequence": "TATAAAATTGATGGTTGGAATTATAAATATTTCGATTGAACGGAGTCACCTAGTGCAG", "binding signal": "9830 fluorescence intensity (a.u.)"},
      {"sequence": "GAAAATTATGTACATCCTCCGCTTAAAGATGACTATGAATCGGAGTCACCTAGTGCAG", "binding signal": "4540 fluorescence intensity (a.u.)"},
      {"sequence": "TGGTGGTGGCTGGCGGCGGGGAGGATGAGAACGAGAGAAGCGGAGTCACCTAGTGCAG", "binding signal": "3920 fluorescence intensity (a.u.)"},
      {"sequence": "TTTTACATGATTGGATGACAAAGCCTATTTCGTTTTGTTGCGGAGTCACCTAGTGCAG", "binding signal": "53100 fluorescence intensity (a.u.)"},
      {"sequence": "TGCTGGTTGATTGATTGATTGATGGACAAATAGGTAGATGCGGAGTCACCTAGTGCAG", "binding signal": "56300 fluorescence intensity (a.u.)"},
      {"sequence": "TCTGTTGATGAATGGATTGATTGATGGATGGATGGATGGTCGGAGTCACCTAGTGCAG", "binding signal": "64100 fluorescence intensity (a.u.)"},
      {"sequence": "CGTTGATTATTGCGATCGAAACCGTCTCATATAATTTTGCCGGAGTCACCTAGTGCAG", "binding signal": "52500 fluorescence intensity (a.u.)"},
      {"sequence": "TGCGTGATTAGCTGATAATACACGTGAATTATGTATGACGCGGAGTCACCTAGTGCAG", "binding signal": "52800 fluorescence intensity (a.u.)"},
      {"sequence": "CATTAAGAGTGATTGAATCTTGTTCTAAACATTAACTTTTCGGAGTCACCTAGTGCAG", "binding signal": "26300 fluorescence intensity (a.u.)"},
      {"sequence": "GTAGTTAACCATTTAACCTGATGATGTGAGGACGAAAGAACGGAGTCACCTAGTGCAG", "binding signal": "4950 fluorescence intensity (a.u.)"},
      {"sequence": "AAAATCAAGATTGATGTGGTTTCACCCCAACACAAGAAAACGGAGTCACCTAGTGCAG", "binding signal": "8050 fluorescence intensity (a.u.)"},
      {"sequence": "TTCAAATTAAGCTGCTTTAGATTATAATCTGAAGCTGGGCCGGAGTCACCTAGTGCAG", "binding signal": "17800 fluorescence intensity (a.u.)"},
      {"sequence": "ACTCCCTATTAATTTCCATCACCTTTACCAAACAAGATATCGGAGTCACCTAGTGCAG", "binding signal": "6910 fluorescence intensity (a.u.)"},
      {"sequence": "TCCAATTTACTAATTACCACTTTATACGTACAATTATTGACGGAGTCACCTAGTGCAG", "binding signal": "23500 fluorescence intensity (a.u.)"},
      {"sequence": "CCAGATTGAGCTGTTGCGCACCACCATCCTGACCAGCTGCCGGAGTCACCTAGTGCAG", "binding signal": "17400 fluorescence intensity (a.u.)"},
      {"sequence": "TGGATTAAACTAATTTACTGATAAGGTGCGTACAAAATTGCGGAGTCACCTAGTGCAG", "binding signal": "9850 fluorescence intensity (a.u.)"},
      {"sequence": "GATGATGGATTGGAAAGGCAAGTAAGCTGGAGTAGGTGGTCGGAGTCACCTAGTGCAG", "binding signal": "38000 fluorescence intensity (a.u.)"},
      {"sequence": "TTGATTTGGTTGATTGCCTCCTTCGTTCGTCCACGCTCAACGGAGTCACCTAGTGCAG", "binding signal": "57100 fluorescence intensity (a.u.)"},
      {"sequence": "GTCTCTTTGAAATTGAAATTGGGCCTCATTTAGTCTGTTACGGAGTCACCTAGTGCAG", "binding signal": "3500 fluorescence intensity (a.u.)"},
      {"sequence": "TCCGTGATTAGCCATAAGTGCTACAGTAACCCACATGTGCCGGAGTCACCTAGTGCAG", "binding signal": "35800 fluorescence intensity (a.u.)"},
      {"sequence": "GTCTTAATTATATTTGATAATCAACTTTATCCTTGGTTTGCGGAGTCACCTAGTGCAG", "binding signal": "50800 fluorescence intensity (a.u.)"},
      {"sequence": "TAATTAAATTGTCATATCACTTCTTAACTTATTGGACTAACGGAGTCACCTAGTGCAG", "binding signal": "5280 fluorescence intensity (a.u.)"},
      {"sequence": "TGATGGGAAAACTTTAAAATTAATTTTGAATTTAAGGTTGCGGAGTCACCTAGTGCAG", "binding signal": "4960 fluorescence intensity (a.u.)"},
      {"sequence": "CAAAACGAAATTGATAGATCTTAATGAGTTGTACAACTTTCGGAGTCACCTAGTGCAG", "binding signal": "20400 fluorescence intensity (a.u.)"},
      {"sequence": "TTCACTAATCAATCAACTTAATTTGCTCTGTCAATGTGCACGGAGTCACCTAGTGCAG", "binding signal": "61700 fluorescence intensity (a.u.)"},
      {"sequence": "GTTACTGCATGATTTGCTAGATGTATTTTATGACAACAGACGGAGTCACCTAGTGCAG", "binding signal": "12900 fluorescence intensity (a.u.)"},
      {"sequence": "TTGATTGTGAATTTATAATGTTTGGATATAATGATTACTTCGGAGTCACCTAGTGCAG", "binding signal": "34500 fluorescence intensity (a.u.)"},
      {"sequence": "CGACTGATTGGTTGGGGTCATGGTTGGAACAAAATTTCCTCGGAGTCACCTAGTGCAG", "binding signal": "52800 fluorescence intensity (a.u.)"},
      {"sequence": "CAAAAGTGTTCAATCAAATATGAAAATGAGTATAATGCAACGGAGTCACCTAGTGCAG", "binding signal": "6990 fluorescence intensity (a.u.)"},
      {"sequence": "AGCTAATAATTACTAATTACTAAGTAATACTTCCTCTGTTCGGAGTCACCTAGTGCAG", "binding signal": "41700 fluorescence intensity (a.u.)"},
      {"sequence": "CGGCTAATTAATTTATATTTCTATATGTATTGACCCTGTTCGGAGTCACCTAGTGCAG", "binding signal": "61100 fluorescence intensity (a.u.)"},
      {"sequence": "ATAATGGATTGCTTGTTCCAGCACTGAATGTGCTGCCAAGCGGAGTCACCTAGTGCAG", "binding signal": "6550 fluorescence intensity (a.u.)"},
      {"sequence": "CTATATCTTGATGCTTTGTTGATTAGTACCATGGATTGGCCGGAGTCACCTAGTGCAG", "binding signal": "6900 fluorescence intensity (a.u.)"},
      {"sequence": "TAAGTTAAATAACTATTAATTGTGGCCTGTGCTCAGCCTTCGGAGTCACCTAGTGCAG", "binding signal": "9070 fluorescence intensity (a.u.)"},
      {"sequence": "TAATTAATTATAATTAATTAATCCTACTGGTGCTTTCCTTCGGAGTCACCTAGTGCAG", "binding signal": "54300 fluorescence intensity (a.u.)"},
      {"sequence": "TGGTGTAGGGTTATGATTGGATGAGTAGTGGAGGTAGGTACGGAGTCACCTAGTGCAG", "binding signal": "8550 fluorescence intensity (a.u.)"},
      {"sequence": "CTAATTACGTCATGATTTGACAATGTGGTGTGGTGCTACACGGAGTCACCTAGTGCAG", "binding signal": "37500 fluorescence intensity (a.u.)"},
      {"sequence": "GGAGTGCAAATTAGTCCGGATTTTACTGAATATTGATAACCGGAGTCACCTAGTGCAG", "binding signal": "3300 fluorescence intensity (a.u.)"},
      {"sequence": "GTAGACTGATCACAATCTTTATTAGAATCGTTTAAGACACCGGAGTCACCTAGTGCAG", "binding signal": "6090 fluorescence intensity (a.u.)"}
    ]}
  ]
}
